Inconclusive results are not listed. A number with no mark means an inactive call. Calls follow the shape of the dose curve; as a rule, active = well fitted inhibition curve with a large enough effect; inconclusive = small, poorly fitted or top-dose-only effect; inactive = flat fitted curve, though single readings scatter.
Assay: qHTS profiling for inhibitors of Plasmodium falciparum proliferation (AID 504749);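 also: 0% = DMSO vehicle and full inhibition = artemisinin control; nearly all actives have a fitted effect of over 60% in size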
Details: P. falciparum in erythrocytes, SYBR Green DNA, 72 h
Summary of the method: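 P. falciparum-infected erythrocytes (0.3% parasitemia, 2.5% hematocrit final) were exposed to compounds for 72 h at 37 C in 5% CO2, then lysed with SYBR Green buffer overnight at room temperature; parasite DNA fluorescence was normalized to artemisinin and DMSO controls.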

[1] = at 28.7 µM (top of the series), parasite line A
[2] = at 28.7 µM (top of the series), parasite line B

Row | Compound | activity, negative = inhibition [1] | activity, negative = inhibition [2] | activity, negative = inhibition (at 12.8 µM (top of the series), parasite line A) | activity, negative = inhibition (at 12.8 µM (top of the series), parasite line B)
1 | CN1CCC(OC(=O)C(Oc2ccc(Cl)cc2)Oc2ccc(Cl)cc2)CC1 | 7.76% | -8.26% |  | 
2 | CC(C)(C)CC(C)(C)c1cc(Cc2cc(C(C)(C)CC(C)(C)C)cc(-n3nc4ccccc4n3)c2O)c(O)c(-n2nc3ccccc3n2)c1 | 10.8% | 2.7% |  | 
3 | O=C1N=C2SCCN2C(=O)C1Cc1ccc(Cl)cc1 (stereo unspecified) | 18.3% | 17.2% |  | 
4 | O=[N+]([O-])c1c(Cl)cccc1-c1c[nH]cc1Cl | -12.9% | -18.4% |  | 
5 | NC(=S)NS(=O)(=O)c1ccc(N)cc1 | -3.33% | -5.51% |  | 
6 | CCCCC(CC)COS(=O)(=O)O (stereo unspecified) | 12.8% | 12.3% |  | 
7 | NC(=O)[C@H]1O[C@@H](O)[C@H](O)[C@@H](O)[C@@H]1O | 12.1% | 13.4% |  | 
8 | CCSc1ccc2c(c1)N(CCCN1CCN(C)CC1)c1ccccc1S2 |  |  | 14.2% | 7.58%
9 | CC(C)c1nc(N(C)S(C)(=O)=O)nc(-c2ccc(F)cc2)c1/C=C/C(O)CC(O)CC(=O)O (stereo unspecified) | 3.93% | -1.83% |  | 
10 | O=C(NNCNNC(=O)c1ccncc1)c1ccncc1 | 1.43% | 9.6% |  | 
11 | Nc1ncnc2c1ncn2CCOCP(=O)(O)O | 14.6% | 5.72% |  | 
12 | COc1ccc2c(=O)c(C)c(-c3ccccc3)oc2c1CN(C)C | -2.15% | -7.38% |  | 
13 | CCOC(=O)c1cc(-c2ccccc2)nc2ccc(C)cc12 | 17.4% | 7.25% |  | 

Reference: PubChem BioAssay (NCATS)
